Results as given in PubChem BioAssay.
“And” between values parts separate entries of the source, which are not always exact repeats. Identical values can stand only once. The source made the active and inactive calls.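 How the source made its calls, unless noted: active means thallium flux through the channel raised or lowered by more than 3 SD from vehicle-only wells, actives on both sides; inactive means the rest.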

Experiments:
[1] = liver-stage malaria parasite growth inhibition, primary screen, cell-based, HepG2, luciferase luminescence, HepG2 viability (AID 624349; in the data active means parasite load remaining mostly below about 12%, no sharp cut-off; inactive means mostly above about 10%;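 further: 100% = mean of DMSO negative control wells on the same plate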); details: P. berghei liver stage in HepG2, luciferase luminescence, concentration not given here; parasite load remaining: stronger effect = lower value; viability: measured here: HepG2 viability without parasites
[2] = Cy5 fluorescence interference with SSB-bound oligo, artefact control for HCV NS3 helicase inhibitor project, biochemical, NIH Clinical Collection, E. coli SSB (AID 743268; call rule not given here)
[3] = test system: Hepatitis C virus NS3 helicase; assay: HCV NS3 helicase inhibitors, primary screen, biochemical, fluorescence polarization, NIH Clinical Collection (AID 743270; call rule not given here); details: NS3 helicase binding to Cy5-dT15 DNA, stronger effect = higher value, concentration not given here
[4] = biological target: Single-stranded DNA-binding protein (Escherichia coli (strain K12)) (UniProt P0AGE0); assay: E. coli SSB displacement from DNA, counter-screen for HCV NS3 helicase inhibitor project, biochemical, fluorescence polarization, NIH Clinical Collection (AID 743271; in the data active means inhibition above about 28%); details: stronger effect = higher value, concentration not given here
[5] = fluorescence interference in NS3h assay format, artefact control for HCV NS3 helicase inhibitor project, biochemical, NIH Clinical Collection (AID 743272; call rule not given here;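 further: HCV NS3 helicase with a Cy5 labelled single stranded DNA probe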); details: fluorescence interference counterscreen, stronger effect = lower value
[6] = test system: Neuropilin-2 / VEGF-C interaction (human); assay: inhibitors of NRP2–VEGF-C binding, biochemical, microplate binding format, z-score (AID 743281; call rule not given here); details: microplate NRP2/VEGF-C binding assay; stronger effect = lower value
[7] = modulation of C. elegans fzo-1 (AID 1259413; call rule not given here;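 further: fzo-1 mutant C. elegans worms in liquid wells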); details: C. elegans fzo-1 modulator screen, mean read-out; stronger effect = higher value
[8] = sensitizers of A549 cells to miR-34 induction, primary screen, imaging, A549 dox-inducible miR-34, nuclei and caspase counts (AID 1347080;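 active means compounds whose cell count with miR-34 switched on is under 0.7 times the count with it off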); details: A549 miR-34 inducible, Hoechst nuclei count, 48 h
F380Y = assay: modulators of BK channel variants, profiling panel, selectivity assay, cell-based, U2OS BacMam, thallium flux, beta subunits (AID 1259406); details: at 30 µM;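 further: initial slope of Thallos dye fluorescence rise after thallium is added; log ratio against the mean of 0.3% DMSO vehicle wells on the same plate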
F380Y/beta1 = assay: as above; details: at 30 µM
F380Y/beta2Delta = assay: as above; details: at 30 µM
F380Y/beta4 = assay: as above; details: at 30 µM
[9] = biological target: Calcium-activated potassium channel subunit alpha-1 (Homo sapiens) + Leucine-rich repeat-containing protein 26 (Homo sapiens) (UniProt Q12791+Q2I0M4); assay: as above; details: F380Y/Slo1WT/gamma1, at 30 µM
Calcium-activated potassium channel subunit alpha-1 (Homo sapiens) + Leucine-rich repeat-containing protein 26 (Homo sapiens), sequence (Q2I0M4 whole entry, looked up, one chain of several): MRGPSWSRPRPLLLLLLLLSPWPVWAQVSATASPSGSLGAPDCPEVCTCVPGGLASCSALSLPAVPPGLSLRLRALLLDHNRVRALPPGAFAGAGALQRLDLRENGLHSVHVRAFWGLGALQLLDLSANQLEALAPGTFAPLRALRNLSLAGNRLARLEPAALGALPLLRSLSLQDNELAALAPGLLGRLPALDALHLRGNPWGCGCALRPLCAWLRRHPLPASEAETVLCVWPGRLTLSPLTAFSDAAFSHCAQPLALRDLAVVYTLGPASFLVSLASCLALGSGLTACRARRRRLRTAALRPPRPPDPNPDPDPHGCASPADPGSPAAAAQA

R275C = assay: as above; details: at 30 µM
R275C/beta1 = assay: as above; details: at 30 µM
R275C/beta2Delta = assay: as above; details: at 30 µM
R275C/beta4 = assay: as above; details: at 30 µM
R275C/Slo1WT/beta2 = assay: as above; details: at 30 µM
[10] = differential killing of epithelial or mesenchymal cells, primary screen, imaging, PC-3E GFP, TEM4-18 mCherry, co-culture (AID 1345086;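 active means compounds killing one labelled cell type while sparing the other, by normalised counts and ratio limits, not self-fluorescent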;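 further: cells exposed to compound for 72 h before imaging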;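 on red/green cell ratio (normalised): normalised mesenchymal count divided by normalised epithelial count so high means epithelial killing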); details: imaging cell counts, at 1 µM
[11] = measured here: relative caspase fold change +Dox/-Dox
[12] = measured here: total cells with miR-34 induction, stronger effect = lower value
[13] = measured here: total cells without miR-34 induction

c1ccc(Cn2ccnc2)cc1
0.727: fold change [8, 11]
7170: cell count [8, 13]
67.7%: viability [1]
8900: cell count [8, 12]
inactive: parasite load remaining [1] 66.3% | fluorescence ratio [2] 0.9 | inhibition [3] -1.09% | inhibition [4] 1.97% | fluorescence ratio [5] 0.88 | z-score [6] 0.238 | mean signal [7] 248 | fold change ([8]; stronger effect = lower value) 1.24 | log fold change Tl+ flux (F380Y) 0.0263 | log fold change Tl+ flux (F380Y/beta1) -0.0465 | log fold change Tl+ flux (F380Y/beta2Delta) -0.0252 | log fold change Tl+ flux (F380Y/beta4) -0.0022 | log fold change Tl+ flux [9] -0.0094 | log fold change Tl+ flux (R275C) -0.0227 | log fold change Tl+ flux (R275C/beta1) -0.0133 | log fold change Tl+ flux (R275C/beta2Delta) -0.00773 | log fold change Tl+ flux (R275C/beta4) -0.0192 | log fold change Tl+ flux (R275C/Slo1WT/beta2) -0.0321

CC[C@@H]1/C=C/C=C/C[C@H](C)[C@@H](O)[C@](C)(O)C(=O)[C@H](C)[C@@H](O)[C@H](C)C(=O)[C@H](C)[C@@H](O)[C@H](C)/C=C/C(=O)O[C@H]2[C@@H](C)[C@@H](CC1)O[C@@]1(CC[C@@H](C)[C@@H](C[C@H](C)O)O1)[C@@H]2C
1130: cell count [8, 13]
1.1: normalised cell number ([10]; measured here: epithelial PC-3E GFP cell survival)
0.56: normalised cell number ([10]; measured here: mesenchymal TEM4-18 mCherry cell survival)
inactive: mean signal [7] 201 | red/green cell ratio (normalised) ([10]; actives lie on both sides) 0.51 | fold change ([8]; stronger effect = lower value) 0.872
0.921: fold change [8, 11]
989: cell count [8, 12]

CN1CC[C@@H](c2ccc(F)cc2)[C@H](COc2ccc3c(c2)OCO3)C1
inactive: parasite load remaining [1] 84.5% | fluorescence ratio [2] 1.01 | inhibition [3] 2.77% | inhibition [4] 0.67% | fluorescence ratio [5] 0.93 | z-score [6] -0.473 | log fold change Tl+ flux (F380Y) 0.106 | log fold change Tl+ flux (F380Y/beta1) 0.0692 | log fold change Tl+ flux (F380Y/beta2Delta) 0.045 | log fold change Tl+ flux [9] -0.0237 | log fold change Tl+ flux (R275C) -0.0665 | log fold change Tl+ flux (R275C/beta2Delta) 0.0265 | log fold change Tl+ flux (R275C/Slo1WT/beta2) -0.033
65.3%: viability [1]
active: log fold change Tl+ flux (F380Y/beta4) 0.102 | log fold change Tl+ flux (R275C/beta1) 0.146 | log fold change Tl+ flux (R275C/beta4) 0.0863

CCCCCCCCCOc1ccc2[nH]cc(CCN)c2c1
3.42%: viability [1]
active: inhibition [4] 67.3% | fluorescence ratio [5] 0.61 | fold change ([8]; stronger effect = lower value) 0.664
inactive: parasite load remaining [1] 0.13% | fluorescence ratio [2] 0.97 | inhibition [3] -8.08% | z-score [6] -2.82 | mean signal [7] 264
1.96: fold change [8, 11]
4000: cell count [8, 12]
6020: cell count [8, 13]

NCCc1ccccn1
10100 and 8480: cell count [8, 13]
95.2%: viability [1]
1.57 and 1.54: fold change [8, 11]
10400 and 8860: cell count [8, 12]
inactive: parasite load remaining [1] 52.1% | fluorescence ratio [2] 1 | inhibition [3] -1.19% | inhibition [4] -1.64% | fluorescence ratio [5] 1 | z-score [6] 1.2 | mean signal [7] 245 | fold change ([8]; stronger effect = lower value) 1.03 | fold change ([8]; stronger effect = lower value, cell number ratio, induced over uninduced) 1.05 | log fold change Tl+ flux (F380Y) -0.0264 | log fold change Tl+ flux (F380Y/beta1) 0.0119 | log fold change Tl+ flux (F380Y/beta2Delta) -0.0265 | log fold change Tl+ flux (F380Y/beta4) -0.0155 | log fold change Tl+ flux [9] 0.0303 | log fold change Tl+ flux (R275C) -0.0283 | log fold change Tl+ flux (R275C/beta1) -0.0664 | log fold change Tl+ flux (R275C/beta2Delta) -0.0248 | log fold change Tl+ flux (R275C/beta4) -0.0421 | log fold change Tl+ flux (R275C/Slo1WT/beta2) -0.0103

CC[C@@H]1C=CC=CC[C@H](C)[C@@H](O)[C@@H](C)C(=O)[C@H](C)[C@@H](O)[C@H](C)C(=O)[C@H](C)[C@@H](O)[C@H](C)C=CC(=O)O[C@H]2[C@@H](C)[C@@H](CC1)O[C@@]1(CC[C@@H](C)[C@@H](C[C@H](C)O)O1)[C@@H]2C
67.4%: viability [1]
inactive: fluorescence ratio [2] 1.01 | inhibition [3] 4.36% | inhibition [4] 7.6% | fluorescence ratio [5] 0.98 | log fold change Tl+ flux (R275C/beta1) 0.0227 | log fold change Tl+ flux (R275C/beta2Delta) -0.0422 | log fold change Tl+ flux (R275C/beta4) -0.0178 | log fold change Tl+ flux (R275C/Slo1WT/beta2) -0.0132
active: parasite load remaining [1] 1.55% | log fold change Tl+ flux (F380Y) -0.509 | log fold change Tl+ flux (F380Y/beta1) -0.604 | log fold change Tl+ flux (F380Y/beta2Delta) -0.884 | log fold change Tl+ flux (F380Y/beta4) -0.693 | log fold change Tl+ flux [9] -0.117 | log fold change Tl+ flux (R275C) -0.133
